Records with an inconclusive call do not appear. Values without a mark were called inactive. Active and inactive are the calls of the source. Calls follow the shape of the dose curve; as a rule, active = well fitted inhibition curve with a large enough effect; inconclusive = small, poorly fitted or top-dose-only effect; inactive = no such curve, though single readings can be large or run the other way.
% is scaled to controls: 0 for no effect and ±100 for the full control effect.

The nature of this assay: Primary qHTS for inhibitors of nuclear receptor binding SET domain protein 2 (NSD2) in an RCH-ACV wild type WT cells (2C) (AID 1645877). Also: nearly all actives have a fitted effect of over 70% in size. Particulars: RCH-ACV (leukaemia line) NSD2 WT (2C) viability, CellTiter-Glo, 72 h; series mostly up to 44.9 µM; activity change, negative = cell killing: at the top concentration. An excerpt: Assay Provider: Jonathan D. Licht, MD
University of Florida College of Medicine, Gainesville, FL
Mutations in epigenetic regulators are common in relapsed pediatric acute lymphoblastic leukemia (ALL). Here, we uncovered the mechanism underlying the relapse of ALL driven by an activating mutation of the NSD2 histone methyltransferase (p.E1099K). […] Correction of this mutation restored glucocorticoid sensitivity. The transcriptional response to glucocorticoids was blocked in NSD2 mutant cells due to depressed glucocorticoid receptor (GR) levels and the failure of glucocorticoids to autoactivate GR expression. […] Pre-treatment of NSD2 p.E1099K cell lines and PDX samples with PRC2 inhibitors reversed glucocorticoid resistance in vitro and in vivo.
High-throughput drug screening of isogenic RCH-ACV cell lines was performed at the National Center for Advancing Translational Science (NCATS), National Institutes of Health as previously described (1). Briefly, isogenic RCH-ACV NSD2 p.E1099K mutant (9B) and WT cells (2C) were plated at 500 cells/well in a 1536-well plate with a 72-hour incubation with compounds prior to addition of CellTiter-Glo to assess cell viability. NCATS libraries screened include: NPC, MIPE 5.0, Kinase and NPACT. To determine compound activity in the qHTS assay, the concentration-response data for each sample was plotted and modeled by a four-parameter logistic fit yielding IC50 and efficacy (maximal response) values. The area under the curve (AUC) of the dose-response curve ensures both efficacy (magnitude of cell killing) and potency (concentration that elicits cell killing) are accounted for in the analysis of activity.
1. Tobie D Lee, Olivia W Lee, Kyle R Brimacombe, Lu Chen, Rajarshi Guha, Sabrina Lusvarghi, Bethilehem G Tebase, Carleen Klumpp-Thomas, Robert W Robey, Suresh V Ambudkar, Min Shen, Michael M Gottesman, Matthew D Hall. A High-Throughput Screen of a Library of Therapeutics Identifies Cytotoxic Substrates of P-glycoprotein. Mol Pharmacol. 2019, Nov;96(5):629-640.
Background: qHTS replaces the single test concentration by a dilution series.
Regarding `O=C(Nc1cc(-c2ccccc2)nn1-c1ccccc1F)c1ccc([N+](=O)[O-])cc1`, the “activity change, negative = cell killing” value was -25.9%.

As for `CC1=C2C(=O)C=C(CO[C@@H]3O[C@H](CO)[C@@H](O)[C@H](O)[C@H]3O)[C@@H]2[C@H]2OC(=O)[C@H](C)[C@@H]2[C@@H](O)C1`, the “activity change, negative = cell killing” value was 0.0438% [at 17.3 µM].

Regarding `CC1=C[C@@H]2[C@H]3[C@@H]4O[C@@](C)(CC[C@H]4O)[C@H]3CC(=O)[C@]23C(=O)N[C@@H](CC(C)C)[C@@H]3[C@@H]1C`, the “activity change, negative = cell killing” value is -2.13%.

For `C[C@@H]1CCC2C(C)(C)[C@H](O)[C@H](O)C[C@]2(C)[C@@]12Cc1c(O)cc3c(c1O2)CN(CCCC(=O)O)C3=O` (stereo not given in full), the “activity change, negative = cell killing” value is -16.6% [at 17.3 µM].

Consider `CC(C)c1ccc2c(c1)CCC1[C@](C)(C(=O)O)CCC[C@]21C` (stereo not given in full), for which the “activity change, negative = cell killing” value is -19.6%.

In the case of `COc1cc(CO)cc(OC)c1O[C@@H]1O[C@H](CO)[C@@H](O)[C@H](O)[C@H]1O`, the molecule was classed as inactive.

On to `C=C1C(O)CC2C(C(=O)O)=COC(O[C@@H]3O[C@H](COC(=O)c4ccc(O)cc4)[C@@H](O)[C@H](O)[C@H]3O)C12` (stereo not given in full), for which the “activity change, negative = cell killing” value is -9.84% [at 17.3 µM].

On to `CC(=O)OC1CCC2(C)C(CCC3(C)C2CC=C2C4CC(C)(C)CCC4(C)CCC23C)C1(C)C(=O)O` (stereo not given), for which the “activity change, negative = cell killing” value was -12.9% [at 17.3 µM].

Regarding `CC1CC(=O)[C@]2(O)C(C(=O)OCCc3ccc(O)c(O)c3)=CO[C@@H](O[C@@H]3O[C@H](CO)[C@@H](O)[C@H](O)[C@H]3O)[C@H]12` (stereo not given in full), the “activity change, negative = cell killing” value was -26.2% [at 17.3 µM].

For the molecule `CC1=C2C(=O)C=C(CO)C2C2OC(=O)C(CS(=O)(=O)O)C2C(OC(=O)Cc2ccc(O)cc2)C1` (stereo not given), the “activity change, negative = cell killing” value is -26.8% [at 17.3 µM].

With `CC(C)CC[C@@H](O)[C@](C)(O)[C@H]1CC[C@@]2(O)C3=CC(=O)[C@@H]4C[C@@H](O)[C@@H](O)C[C@]4(C)[C@H]3CC[C@]12C`, the “activity change, negative = cell killing” value is -4.67%.

With `C=C1C2(C)CC3C4(C)OC(C5OC56C4=CC(=O)OC6(C)C)C3(C)C13C(=O)OC(C)C3(O)C2=O` (stereo not given), the “outcome” value is “inactive [at 17.3 µM]”.

Take `C=C[C@H]1[C@H](O[C@@H]2O[C@H](CO)[C@@H](O)[C@H](O)[C@H]2O)OC=C(C(=O)OC)[C@H]1CCO`: the “activity change, negative = cell killing” value was 1.96%.

With `O=C(O)/C=C/c1ccc(O[C@@H]2O[C@H](CO)[C@@H](O)[C@H](O)[C@H]2O)cc1`, the call was inactive.

Consider `Cc1cc(C(=O)N2Cc3cnn(C)c3Nc3ccccc32)ccc1CNC(=O)N1CCN(Cc2cc(O)cc(O)c2)CC1`, for which the outcome was inactive.

On to `Cc1cn(-c2cc(NC(=O)c3ccc(C)c(Nc4nccc(-c5cnccn5)n4)c3)cc(C(F)(F)F)c2)cn1`, for which the molecule was classed as inactive.

Turning to `OC[C@H]1O[C@@H](Oc2cc(O)cc(-c3cc4ccc(O[C@@H]5O[C@H](CO)[C@@H](O)[C@H](O)[C@H]5O)cc4o3)c2)[C@H](O)[C@@H](O)[C@@H]1O`, the “activity change, negative = cell killing” value is -26.3% [at 17.3 µM].

Turning to `CC1CCC2C(C)(C)C(O)C(O)CC2(C)C12Cc1c(O)cc(CO)c(C=O)c1O2` (stereo not given), the “activity change, negative = cell killing” value is -29.7% [at 17.3 µM].

Turning to `C/C=C(/C)C(=O)OC1CC(C)(C)CC2C3=CCC4C5(C)CCC(OC6OC(C)C(OC7OC(C(=O)O)C(O)C(OC8OC(CO)C(O)C(O)C8OC8OC(CO)C(O)C(O)C8O)C7O)C(O)C6O)C(C)(C)C5CCC4(C)C3(C)C(OC(=O)/C=C/C=C/C=C/CCC)C(OC(C)=O)C12CO` (stereo not given), the activity change, negative = cell killing was -14.8% [at 9.23 µM].

On to `C=C(C)[C@@]1(O)C[C@@]2(C)C(=CC1=O)CC[C@@H](O)[C@@H]2C`, for which the “activity change, negative = cell killing” value was -11.4%.

Turning to `CC(C)c1ccc2c(c1)C(=O)CC1C(C)(C(=O)O)CCCC21C` (stereo not given), the “activity change, negative = cell killing” value was -26.6%.

With `C=C(C)C(O)COc1ccc(CC(=O)O)cc1` (stereo not given), the outcome was inactive.

On to `C=C(CCO)C(=O)OCC1OCC(OC(=O)C(=C)CCO[C@@H]2O[C@H](CO)[C@@H](O)[C@H](O)[C@H]2O)C(O)C1O` (stereo not given in full), for which the “outcome” value was “inactive [at 17.3 µM]”.

In the case of `Cc1ccccc1NC(=O)Nc1ccc(CN2C(=O)N([C@@H](CC(C)C)C(=O)N[C@@H](CC(=O)O)c3ccccc3)C(=O)C2(C)C)cc1`, the “activity change, negative = cell killing” value was -0.249%.

As to `C/C=C1/C[N+](C)([O-])C2Cc3c([nH]c4ccccc34)C(=O)CC1C2C(=O)OC` (stereo not given), the “activity change, negative = cell killing” value was -5.21%.

On to `CC1(C)CCC2(C(=O)O)CCC3(C)C(=CCC4C5(C)CCC(O)C(C)(CO)C5C(O)CC43C)C2C1` (stereo not given), for which the “outcome” value was “inactive [at 17.3 µM]”.

As to `C=C1C(O)CC2C(C(=O)O)=COC(OC3OC(CO)C(O)C(O)C3OC(=O)/C=C\c3ccc(O)cc3)C12` (stereo not given), the “activity change, negative = cell killing” value is -0.583% [at 17.3 µM].

Consider `CC1=CC2=C(C)C(=O)[C@](C)(O)[C@H](O)C2=CO1`, for which the “activity change, negative = cell killing” value is -9.55%.

With `COc1c2c(c(C)c3c1C(=O)OC3)OC1(C)CC(O)C34OC(OC)(CCC3(C)C1C2)OC4(C)CO` (stereo not given), the “activity change, negative = cell killing” value is -8.34% [at 17.3 µM].

For `COC(=O)Cn1nc(-c2cccc(OC)c2)c2ccccc21`, the “activity change, negative = cell killing” value was -0.794%.

Turning to `COc1cc(C(C)=O)ccc1O[C@@H]1O[C@H](CO[C@@H]2OC[C@@H](O)[C@H](O)[C@H]2O)[C@@H](O)[C@H](O)[C@H]1O`, the “activity change, negative = cell killing” value is -11.8% [at 17.3 µM].

`C=C(CC/C=C(\C)C(=O)O)C1(O)CC=C(C)CC1` (stereo not given): the “activity change, negative = cell killing” value is -5.54%.

As for `O=C(O)c1cccc(C(=O)CCC2OC(n3cnc4c(=O)[nH]cnc43)C(O)C2O)c1` (stereo not given), the “activity change, negative = cell killing” value was 1.5% [at 17.3 µM].

In the case of `C/C(=C\CC/C(C)=C/CC[C@]1(C)CCc2cc(O)cc(C)c2O1)CC/C=C(\C)C(=O)O`, the “activity change, negative = cell killing” value was -29.1% [at 17.3 µM].

For `C=C1CCC2[C@](C)(CCC[C@]2(C)C(=O)O)[C@H]1CC/C(C)=C/C(=O)OC` (stereo not given in full), the “activity change, negative = cell killing” value was -0.193%.

Turning to `CC1(C)CC[C@]2(C(=O)O[C@@H]3O[C@H](CO[C@@H]4O[C@H](CO)[C@@H](O)[C@H](O)[C@H]4O)[C@@H](O)[C@H](O[C@@H]4O[C@H](CO)[C@@H](O)[C@H](O)[C@H]4O)[C@H]3O)CC[C@]3(C)C(=CCC4[C@@]5(C)CC[C@H](O[C@@H]6OC[C@@H](O)[C@H](O)[C@H]6O)[C@@](C)(C(=O)O)C5CC[C@]43C)[C@@H]2C1` (stereo not given in full), the outcome is “inactive [at 9.23 µM]”.

In the case of `C/C=C/C=C/C(O)=C1/C(=O)[C@]2(C)C(=O)[C@@](C)(O)[C@H]1[C@H]([C@@]1(C)OC(=O)C(C)=C1O)[C@H]2C(=O)CC/C=C/C`, the “activity change, negative = cell killing” value was -3.69% [at 17.3 µM].

In the case of `COc1ccc(-n2[nH]c3c(cnc4ccccc43)c2=O)cc1`, the “activity change, negative = cell killing” value is 3.86%.

For `COc1ccc(O[C@@H]2O[C@H](CO)[C@@H](O)[C@H](O)[C@H]2O)cc1OC`, the “activity change, negative = cell killing” value is -0.24%.

Turning to `COc1ccc(/C=C/C(N)=O)cc1OC`, the “activity change, negative = cell killing” value is 0.868%.

The values above are taken from PubChem BioAssay (NCATS).
